Test results: PubChem BioAssay (NCI)
This is part of a sample that, as a whole, favours compounds with a hit. Of some 79,000 tested, about 15% had one in any assay. The source made the active and inactive calls. No stated cut-off is given here; in the data, active means growth inhibition above about 70%; inactive means the rest.

assay: NCI Yeast Anticancer Drug Screen. Data for the cln2 rad14 strain (AID 165);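 further: 0% = growth equal to vehicle treated cultures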; conditions: S. cerevisiae cln2 rad14 strain, at 50.0 µM, stronger effect = higher value
Method in brief: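 Yeast strain cln2 rad14, bearing defects in cell cycle control and DNA repair, serves as the test system; values reflect growth inhibition compared with vehicle.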

Structure (SMILES) | growth inhibition
CNC1=C(Sc2ccc(Cl)cc2)C(=O)c2ccccc2C1=O | 3.25% (inactive)
COc1c(OC2OC(CO)C(O)C(O)C2O)cc2c(c1OC)-c1ccc(OC)c(=O)cc1C(NC(C)=O)CC2 (stereo not given) | 11.7% (inactive)
NS(=O)(=O)c1ccc(N=C2C=CC(=O)C=C2)cc1 | -36.4% (inactive)
Cc1cc(Cl)nc2ccc(Cc3ccc(Cl)cc3)cc12 | 11.9% (inactive)
Cc1cc(N(CCC#N)CCC#N)ccc1/C=C(\NC(=O)/C=C/c1ccccc1)C(=O)N=[N+]=[N-] | -19.4% (inactive)
CCCCCCn1c(=O)cc2n(c1=O)CCC2 | 11.1% (inactive)
O=C(O)c1ccccc1-c1ccccc1C(=O)O | -41.2% (inactive)
COC(=O)C1C(=C(c2ccccc2)c2ccccc2)C1c1ccccc1 (stereo not given) | -11.4% (inactive)
O=C(CCc1ccccc1)NC(=S)Nc1cc(C(F)(F)F)ccc1Cl | -41.8% (inactive)
COC1OCC(OS(C)(=O)=O)C(NC(C)=O)C1OS(C)(=O)=O (stereo not given) | -19.2% (inactive)
CC(=O)OC/C=C(C)/C=C/C=C(C)/C=C/C1=C(C)CCCC1(C)C | -2.25% (inactive)
C=CCN1C(=O)c2ccccc2S1(=O)=O | -27.8% (inactive)
O=C(CN1CCOCC1)CC(O)(C(F)(F)F)C(F)(F)F | 7.1% (inactive)
CC1(C)CC([N+](C)(C)CCCCCC[N+](C)(C)C2CC(C)(C)N(O)C(C)(C)C2)CC(C)(C)N1O | -4.3% (inactive)
O=C1c2cc(Cl)ccc2-c2ccc(Cl)cc21 | -11.8% (inactive)
CC(=C(C#N)C#N)c1ccccc1 | 6.45% (inactive)
COc1ccc(NC(=O)NCc2ccc(C)c(C)c2)cc1 | -3.05% (inactive)
CC(C)(C)C1CCC(O)(CSc2ccccc2)CC1 (stereo not given) | -1.75% (inactive)
COc1cc(C(c2cc3c(cc2O)OCO3)n2ccnc2)cc(OC)c1OC (stereo not given) | 8.75% (inactive)
CC(=N/NC(=S)NCCN1CCCC1)/C(C)=N\NC(=S)NCCN1CCCC1 | 10.6% (inactive)

Structure (SMILES) | growth inhibition
COc1ccc(/C=C/C(=O)c2ccc(Br)cc2)cc1 | 2.75% (inactive)
CCCCCCCCCC(C)=O | -17.9% (inactive)
c1ccc(-c2c(-c3ccc4c(c3)CCCC4)c(-c3ccccc3)c3c(c2-c2ccccc2)-c2cccc4cccc-3c24)cc1 | 13.3% (inactive)
O=c1c(SCc2ccccc2)c(N2CCOCC2)cnn1-c1ccccc1 | 30.1% (inactive)
CC1=Nc2ccccc2NC2(C1)C(C1COC(C)(C)O1)OC1OC(C)(C)OC12 (stereo not given) | 21.5% (inactive)
COc1ccc(-c2cc(-c3ccccc3)c(-c3ccccc3)nn2)cc1CN1CCOCC1 | 10.7% (inactive)
O=C1CCCc2[nH]c3ccc(Cl)cc3c21 | -21.9% (inactive)
Cc1cc(C)c2c(=O)cc(-c3cccc(F)c3)[nH]c2n1 | 3.8% (inactive)
O=C(CN(Cc1ccccc1)Cc1ccccc1)C(O)C1OC(c2ccccc2)OCC1O (stereo not given) | -4.5% (inactive)
CN1CC(=O)N2CCCCC2C(c2ccccc2)C1 (stereo not given) | -34.7% (inactive)
O=C1C(N=Nc2ccccc2)Sc2nc3ccccc3n21 (stereo not given) | -52% (inactive)
O=C(OC1OC(COCc2ccccc2)C(OCc2ccccc2)C1OCc1ccccc1)c1ccc([N+](=O)[O-])cc1 (stereo not given) | -26.1% (inactive)
O=[N+]([O-])c1ccc(S(=O)(=O)N/N=C/c2ccco2)cc1 | 9.75% (inactive)
CC1CN=C(N(Cc2ccccc2)C(=O)Nc2ccc(Cl)c(Cl)c2)S1 (stereo not given) | 26.7% (inactive)
N#Cc1c2c(c(=O)n3c1[nH]c1ccccc13)CCCC2 | 7.95% (inactive)
C/C(=C/CCl)[N+](=O)[O-] | -7.35% (inactive)
C(=Nc1ccc2ccccc2c1)c1cccs1 | -12.1% (inactive)
CSc1nc2cc(C)c(C)cc2[nH]1 | -25.5% (inactive)
CC(C)(C)OC(=O)NCCNC(=O)OCc1ccccc1 | 4.45% (inactive)
CC(=O)N1CCc2[nH]c3ccccc3c2CC1 | 21.8% (inactive)

assay: NCI Yeast Anticancer Drug Screen. Data for the bub3 strain (AID 167); conditions: S. cerevisiae bub3 mutant strain, at 50.0 µM, stronger effect = higher value
Method in brief: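 Compounds were applied to a genetically altered yeast strain carrying a cell-cycle control defect. Growth inhibition was scored against vehicle-treated controls.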

Structure (SMILES) | growth inhibition
CNC1=C(Sc2ccc(Cl)cc2)C(=O)c2ccccc2C1=O | 2.75% (inactive)
COc1c(OC2OC(CO)C(O)C(O)C2O)cc2c(c1OC)-c1ccc(OC)c(=O)cc1C(NC(C)=O)CC2 (stereo not given) | 19% (inactive)
NS(=O)(=O)c1ccc(N=C2C=CC(=O)C=C2)cc1 | -4.05% (inactive)
Cc1cc(Cl)nc2ccc(Cc3ccc(Cl)cc3)cc12 | 11.1% (inactive)
Cc1cc(N(CCC#N)CCC#N)ccc1/C=C(\NC(=O)/C=C/c1ccccc1)C(=O)N=[N+]=[N-] | -21.1% (inactive)
CCCCCCn1c(=O)cc2n(c1=O)CCC2 | 3.5% (inactive)
O=C(O)c1ccccc1-c1ccccc1C(=O)O | -1.8% (inactive)
COC(=O)C1C(=C(c2ccccc2)c2ccccc2)C1c1ccccc1 (stereo not given) | 6.85% (inactive)
O=C(CCc1ccccc1)NC(=S)Nc1cc(C(F)(F)F)ccc1Cl | -8% (inactive)
COC1OCC(OS(C)(=O)=O)C(NC(C)=O)C1OS(C)(=O)=O (stereo not given) | 0.45% (inactive)
CC(=O)OC/C=C(C)/C=C/C=C(C)/C=C/C1=C(C)CCCC1(C)C | 12.5% (inactive)
C=CCN1C(=O)c2ccccc2S1(=O)=O | -3.15% (inactive)
O=C(CN1CCOCC1)CC(O)(C(F)(F)F)C(F)(F)F | 1.85% (inactive)
CC1(C)CC([N+](C)(C)CCCCCC[N+](C)(C)C2CC(C)(C)N(O)C(C)(C)C2)CC(C)(C)N1O | -3% (inactive)
O=C1c2cc(Cl)ccc2-c2ccc(Cl)cc21 | -1.2% (inactive)
CC(=C(C#N)C#N)c1ccccc1 | 2.8% (inactive)
COc1ccc(NC(=O)NCc2ccc(C)c(C)c2)cc1 | 20.1% (inactive)
CC(C)(C)C1CCC(O)(CSc2ccccc2)CC1 (stereo not given) | -6.7% (inactive)
COc1cc(C(c2cc3c(cc2O)OCO3)n2ccnc2)cc(OC)c1OC (stereo not given) | 2.9% (inactive)
CC(=N/NC(=S)NCCN1CCCC1)/C(C)=N\NC(=S)NCCN1CCCC1 | 12.7% (inactive)

Structure (SMILES) | growth inhibition
COc1ccc(/C=C/C(=O)c2ccc(Br)cc2)cc1 | -14.4% (inactive)
CCCCCCCCCC(C)=O | 4.45% (inactive)
c1ccc(-c2c(-c3ccc4c(c3)CCCC4)c(-c3ccccc3)c3c(c2-c2ccccc2)-c2cccc4cccc-3c24)cc1 | -2.9% (inactive)
O=c1c(SCc2ccccc2)c(N2CCOCC2)cnn1-c1ccccc1 | 22.1% (inactive)
CC1=Nc2ccccc2NC2(C1)C(C1COC(C)(C)O1)OC1OC(C)(C)OC12 (stereo not given) | 2.1% (inactive)
COc1ccc(-c2cc(-c3ccccc3)c(-c3ccccc3)nn2)cc1CN1CCOCC1 | -5.05% (inactive)
O=C1CCCc2[nH]c3ccc(Cl)cc3c21 | -14.2% (inactive)
Cc1cc(C)c2c(=O)cc(-c3cccc(F)c3)[nH]c2n1 | -1.3% (inactive)
O=C(CN(Cc1ccccc1)Cc1ccccc1)C(O)C1OC(c2ccccc2)OCC1O (stereo not given) | -1.65% (inactive)
CN1CC(=O)N2CCCCC2C(c2ccccc2)C1 (stereo not given) | -9.35% (inactive)
O=C1C(N=Nc2ccccc2)Sc2nc3ccccc3n21 (stereo not given) | 4.5% (inactive)
O=C(OC1OC(COCc2ccccc2)C(OCc2ccccc2)C1OCc1ccccc1)c1ccc([N+](=O)[O-])cc1 (stereo not given) | -5.3% (inactive)
O=[N+]([O-])c1ccc(S(=O)(=O)N/N=C/c2ccco2)cc1 | 13.2% (inactive)
CC1CN=C(N(Cc2ccccc2)C(=O)Nc2ccc(Cl)c(Cl)c2)S1 (stereo not given) | -0.65% (inactive)
N#Cc1c2c(c(=O)n3c1[nH]c1ccccc13)CCCC2 | 18.4% (inactive)
C/C(=C/CCl)[N+](=O)[O-] | -8.95% (inactive)
C(=Nc1ccc2ccccc2c1)c1cccs1 | 5.1% (inactive)
CSc1nc2cc(C)c(C)cc2[nH]1 | 15.1% (inactive)
CC(C)(C)OC(=O)NCCNC(=O)OCc1ccccc1 | -3.5% (inactive)
CC(=O)N1CCc2[nH]c3ccccc3c2CC1 | -3.1% (inactive)
